Measurements reported in PubChem BioAssay AID1159580 (chemical genetic matrix, 2015).
Out of some 5,500 compounds screened, about 2,000 (36%) were called active. Not shown: some 18% with an inconclusive outcome. No stated cut-off is given here; in the data, active means normalized growth mostly below about 0.91 (no sharp cut-off); inconclusive means no clear call, values can overlap the other calls; inactive means mostly above about 0.92. The list shows a part of the results.

Assay: chemical genetic growth profiling, strain panel (AID 1159580);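 further: tested at 20 µM; growth read once vehicle control cultures reached saturation at 30 °C; 1 = growth at the plate median or of vehicle wells; lower values mean less growth of the strain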
Details: S. cerevisiae deletion strains, growth OD

Measured: normalized growth

O=C1c2ccccc2C(=O)c2sccc21
active: locus YAR019C, strain CDC15, hits give low values 0.556 | locus YBL105C, strain PKC1, hits give low values 0.778 | locus YBR135W, strain CKS1, hits give low values 0.716 | locus YBR136W, strain MEC1, hits give low values 0.718 | locus YBR160W, strain CDC28, hits give low values 0.75 | locus YDL017W, strain CDC7, hits give low values 0.72 | locus YDL028C, strain MPS1, hits give low values 0.749 | locus YDL101C, strain DUN1, hits give low values 0.466 | locus YDL108W, strain KIN28, hits give low values 0.752 | locus YDL132W, strain cdc53, hits give low values 0.674 | locus YDL214C, strain PRR2, hits give low values 0.233 | locus YDR052C, strain DBF4, hits give low values 0.646 | locus YDR054C, strain cdc34, hits give low values 0.556 | locus YDR226W, strain ADK1, hits give low values 0.751 | locus YDR477W, strain SNF1, hits give low values 0.209 | locus YER123W, strain YCK3, hits give low values 0.183 | locus YER133W, strain GLC7, hits give low values 0.225 | locus YFL009W, strain cdc4, hits give low values 0.59 | locus YFL029C, strain CAK1, hits give low values 0.4 | locus YFR003C, strain YPI1, hits give low values 0.694 | locus YFR019W, strain FAB1, hits give low values 0.171 | locus YFR028C, strain CDC14, hits give low values 0.649 | locus YGR040W, strain KSS1, hits give low values 0.182 | locus YGR052W, strain FMP48, hits give low values 0.156 | locus YGR092W, strain DBF2, hits give low values 0.152 | locus YHR030C, strain SLT2, hits give low values 0.157 | locus YHR079C, strain IRE1, hits give low values 0.211 | locus YHR082C, strain KSP1, hits give low values 0.204 | locus YHR205W, strain SCH9, hits give low values 0.124 | locus YIL147C, strain SLN1, hits give low values 0.669 | locus YJL095W, strain BCK1, hits give low values 0.154 | locus YJL128C, strain PBS2, hits give low values 0.595 | locus YJL157C, strain FAR1, hits give low values 0.227 | locus YJR016C, strain ILV3, hits give low values 0.483 | locus YJR066W, strain TOR1 (second series), hits give low values 0.147 | locus YJR066W, strain TOR1, hits give low values 0.15 | locus YKL048C, strain ELM1, hits give low values 0.33 | locus YKL067W, strain YNK1, hits give low values 0.272 | locus YKL101W, strain HSL1, hits give low values 0.209 | locus YKL193C, strain SDS22, hits give low values 0.498 | locus YKL203C, strain TOR2, hits give low values 0.158 | locus YLR113W, strain HOG1, hits give low values 0.303 | locus YLR133W, strain CKI1, hits give low values 0.196 | locus YLR403W, strain SFP1, hits give low values 0.154 | locus YML070W, strain DAK1, hits give low values 0.214 | locus YMR001C, strain CDC5, hits give low values 0.614 | locus YMR205C, strain PFK2 (second series), hits give low values 0.236 | locus YMR277W, strain FCP1, hits give low values 0.46 | locus YNL006W, strain LST8, hits give low values 0.593 | locus YNL020C, strain ARK1, hits give low values 0.183 | locus YNL161W, strain CBK1, hits give low values 0.636 | locus YNL183C, strain NPR1, hits give low values 0.161 | locus YNL207W, strain RIO2, hits give low values 0.473 | locus YNL222W, strain SSU72, hits give low values 0.634 | locus YNL307C, strain MCK1 (second series), hits give low values 0.16 | locus YOL078W, strain AVO1, hits give low values 0.511 | locus YOL136C, strain PFK27, hits give low values 0.192 | locus YOR061W, strain CKA2, hits give low values 0.244 | locus YOR119C, strain RIO1, hits give low values 0.221 | locus YOR231W, strain MKK1, hits give low values 0.206 | locus YOR329C, strain SCD5, hits give low values 0.579 | locus YPL031C, strain PHO85, hits give low values 0.184 | locus YPL153C, strain RAD53, hits give low values 0.207 | locus YPL204W, strain HRR25, hits give low values 0.198 | locus YPL209C, strain IPL1, hits give low values 0.684 | locus YPL256C, strain CLN2, hits give low values 0.223 | locus YPR025C, strain CCL1, hits give low values 0.705 | locus YPR106W, strain ISR1, hits give low values 0.601 | locus YPR111W, strain DBF20, hits give low values 0.691 | strain NNK1, hits give low values 0.305 | strain TSCII, hits give low values 0.527
